CYP2C9 act – activators of human CYP2C9; P11712; recombinant CYP2C9, luciferin-H conversion, luminescence; stronger effect = higher value; factor 1 = untreated enzyme, 0 = blocked; activation factor at 5 µM; 96,000 tested, 1.4% active; AID 1024;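 active = activation factor of 2 or more for CYP2C9 at a 5 µM dose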;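 note: 0 = sulfaphenazole-blocked wells and 1 = vehicle-only wells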
Target sequence (P11712 whole entry, looked up): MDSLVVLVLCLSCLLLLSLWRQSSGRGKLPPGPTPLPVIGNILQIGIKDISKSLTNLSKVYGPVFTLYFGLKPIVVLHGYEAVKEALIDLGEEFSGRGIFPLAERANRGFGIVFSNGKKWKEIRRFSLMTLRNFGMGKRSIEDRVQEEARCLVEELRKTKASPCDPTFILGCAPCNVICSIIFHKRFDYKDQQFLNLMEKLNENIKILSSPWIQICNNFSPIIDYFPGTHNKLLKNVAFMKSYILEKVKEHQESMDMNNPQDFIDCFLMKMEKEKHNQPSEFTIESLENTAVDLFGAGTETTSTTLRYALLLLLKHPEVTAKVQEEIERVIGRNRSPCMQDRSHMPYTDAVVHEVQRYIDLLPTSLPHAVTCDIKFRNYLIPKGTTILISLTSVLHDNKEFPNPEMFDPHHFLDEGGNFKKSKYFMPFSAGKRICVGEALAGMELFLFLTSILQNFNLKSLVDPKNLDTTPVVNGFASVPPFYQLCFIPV
Mac1 fbg inh – blocks human CD11b/CD18 adhesion to fibrinogen | K562 CD11b/CD18 adhesion to fibrinogen, ATPlite luminescence; Mn2+ added to activate the integrin | inhibition, % at 10 µM | 93,000 tested, 0.54% active | AID 1497;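 active = primary inhibition of 50% or more at 10 µM, then 40% or more on retest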
CYP2C9 inhib – inhibitors of human CYP2C9 | 96,000 tested, 20% active | CYP2C9 Supersomes, luciferin-H conversion, luminescence | AID 777 | inhibition, % at 5 µM | P11712;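 active = blocking of liver enzyme CYP2C9 beyond about 50% at 5 µM, limit read from the data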
CYP2C19 inh – human CYP2C19 inhibition. inhibition, % at 5 µM. 96,000 tested, 21% active. P33261. CYP2C19 Supersomes, luciferin-H EGE luminescence, 30 min;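 active = CYP2C19 inhibition above a set limit at 5 µM in the primary screen, cut at about 50% in these data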;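 note: plate controls were negative control wells for no effect and 2.5 mM tranylcypromine positive control for full effect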
CD11b adhes enh – increases human CD11b/CD18 adhesion to fibrinogen; 93,000 tested, 0.07% active; AID 1499; K562 CD11b/CD18 adhesion to fibrinogen, ATPlite luminescence; P05107+P11215; activation, % at 10 µM;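 active = 10 µM primary screen giving 50% or more activity, confirmed by 40% or more on retest at that dose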
CYP2C19 act – increases human CYP2C19 enzyme activity; AID 1025; P33261; 96,000 tested, under 10 active; activation factor at 5 µM; recombinant CYP2C19, luciferin-H EGE luminescence; stronger effect = higher value; 0 = fully inhibited enzyme, 1 = untreated enzyme;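 active = activation factor of at least 2 at 5 µM in the primary screen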;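 note: 0 = wells with 2.5 mM tranylcypromine and 1 = vehicle-only wells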
The depositor's hits bear a star. Only some compounds are listed: those with a hit (about 28% of all), similar ones and a draw of the others.

`Cn1c(=O)c2c3c(sc2n2c(SCc4ccc5c(c4)OCO5)nnc12)COC(C)(C)C3` gave CYP2C9 act 0.8, Mac1 fbg inh -1, CYP2C9 inhib 19, CYP2C19 inh -4, CD11b adhes enh -3 and CYP2C19 act 1.
Screening O=C(CSc1nnc2ccccn12)N1CCc2ccccc2C1 returned CYP2C9 act 1, Mac1 fbg inh -13, CYP2C9 inhib -3, CYP2C19 inh 8, CD11b adhes enh -2 and CYP2C19 act 0.9.
`NC1=NC(c2cccc(O)c2)n2c(nc3ccccc32)N1` (centres undefined) gave CYP2C9 act 1, Mac1 fbg inh -2, CYP2C9 inhib 3, CYP2C19 inh 18, CD11b adhes enh 1 and CYP2C19 act 0.8.
For O=C(OCc1cnc(Cl)s1)c1cccc(Cl)c1Cl the results were CYP2C9 act 0.6, Mac1 fbg inh -23, CYP2C9 inhib 45, CYP2C19 inh 92*, CD11b adhes enh 5 and CYP2C19 act 0.1.
Screening CC(C)C1Cc2c(sc3c2c(=O)n(Cc2ccccc2)c2nncn32)CO1 (centres undefined) returned CYP2C9 act 1.2, Mac1 fbg inh 5, CYP2C9 inhib -19, CYP2C19 inh -11, CD11b adhes enh -1 and CYP2C19 act 1.1.
`COc1ccc(CCN2CC(C#N)=C3c4cc(OC)c(OC)cc4CCN3C2)cc1OC` gave CYP2C9 act 0.2, Mac1 fbg inh 9, CYP2C9 inhib 76*, CYP2C19 inh 65*, CD11b adhes enh 2 and CYP2C19 act 0.4.
COc1ccc(-c2nc(N)n(C(=O)Cc3ccccc3)n2)cc1 was read as CYP2C9 act 0.9, Mac1 fbg inh 5, CYP2C9 inhib 11, CYP2C19 inh 10, CD11b adhes enh -1 and CYP2C19 act 0.9.
For CCCC(=O)Nc1cccn(Cc2ccccc2Br)c1=O the results were CYP2C9 act 0.6, Mac1 fbg inh 7, CYP2C9 inhib 43, CYP2C19 inh 92*, CD11b adhes enh -1 and CYP2C19 act 0.1.
`COC(=O)C1=C(C)N(c2cc(Cl)cc(Cl)c2)C(=O)C1` gave CYP2C9 act 1, Mac1 fbg inh 7, CYP2C9 inhib 2, CYP2C19 inh 62*, CD11b adhes enh 0 and CYP2C19 act 0.4.
`CC1=C(C(=O)OCCOc2ccccc2)C(c2ccc(C)o2)C2=C(CC(C)(C)CC2=O)N1` (centres undefined) gave CYP2C9 act 0.2, Mac1 fbg inh 20, CYP2C9 inhib 82*, CYP2C19 inh 78*, CD11b adhes enh 3 and CYP2C19 act 0.2.
`CC(O)Cc1nsc(NC(=O)c2ccc(Br)o2)n1` (centres undefined) gave CYP2C9 act 1.1, Mac1 fbg inh -38, CYP2C9 inhib -8, CYP2C19 inh -5, CD11b adhes enh 13 and CYP2C19 act 1.1.
`CCOC(=O)CSC1=C(C#N)C(c2ccc(C)cc2)C2=C(CCCC2=O)N1` (centres undefined) gave CYP2C9 act 0.2, Mac1 fbg inh -4, CYP2C9 inhib 78*, CYP2C19 inh 21, CD11b adhes enh -4 and CYP2C19 act 0.8.
Screening CCN(CC)S(=O)(=O)c1ccc(NC(=O)COC(=O)CN2C(=O)c3ccccc3C2=O)cc1 returned CYP2C9 act 0.2, Mac1 fbg inh -10, CYP2C9 inhib 81*, CYP2C19 inh 33, CD11b adhes enh -6 and CYP2C19 act 0.7.
For CC(=O)NCCN1C(=O)C2C3c4ccccc4C(c4ccccc43)C2C1=O (centres undefined) the results were CYP2C9 act 1, Mac1 fbg inh 3, CYP2C9 inhib 2, CYP2C19 inh 43, CD11b adhes enh -3 and CYP2C19 act 0.6.
For O=C(CN1CCOCC1)Nc1scc(-c2ccccc2)c1C(=O)N1CCOCC1 the results were CYP2C9 act 0.7, Mac1 fbg inh -6, CYP2C9 inhib 32, CYP2C19 inh 25, CD11b adhes enh 3 and CYP2C19 act 0.8.
CC(C)(C)OC(=O)N1CC=C2C(C#N)=C(N)C(C#N)(C#N)C(c3cccs3)C2C1 (centres undefined) was read as CYP2C9 act 0.4, Mac1 fbg inh -14, CYP2C9 inhib 60*, CYP2C19 inh 39, CD11b adhes enh 6 and CYP2C19 act 0.6.
Screening O=C(NCCN1CCOCC1)c1ccc2c(c1)N(Cc1ccccc1)C(=O)CS2 returned CYP2C9 act 1, Mac1 fbg inh -3, CYP2C9 inhib -2, CYP2C19 inh -3, CD11b adhes enh -3 and CYP2C19 act 1.
Screening COCCN(Cc1cc2cc(C)cc(C)c2nc1Cl)C(=O)Nc1ccccc1 returned CYP2C9 act 0.3, Mac1 fbg inh 21, CYP2C9 inhib 67*, CYP2C19 inh 39, CD11b adhes enh -10 and CYP2C19 act 0.6.
CCCc1[nH]nc2c1C(CCC)C(C#N)=C(N)O2 (centres undefined) was read as CYP2C9 act 0.9, Mac1 fbg inh -1, CYP2C9 inhib 6, CYP2C19 inh 62*, CD11b adhes enh -4 and CYP2C19 act 0.4.
COc1ccc(CCn2c(SCC(=O)Nc3cc(C)on3)nc3ccsc3c2=O)cc1OC was read as CYP2C9 act 0.4, Mac1 fbg inh 12, CYP2C9 inhib 60*, CYP2C19 inh 54*, CD11b adhes enh 15 and CYP2C19 act 0.5.
`COc1cc(NC(=S)N2CCN(c3ccccn3)CC2)cc(OC)c1` gave Mac1 fbg inh -24 and CD11b adhes enh 10.
CCOc1ccc(NC(=O)CCN2CCN(c3ccccc3F)CC2)cc1 was read as CYP2C9 act 0.3, Mac1 fbg inh -7, CYP2C9 inhib 68*, CYP2C19 inh 51*, CD11b adhes enh -3 and CYP2C19 act 0.5.
O=C(N/N=C/c1ccc(Sc2ccccn2)o1)c1cc2ccccc2cc1O was read as CYP2C9 act 0.1, Mac1 fbg inh -10, CYP2C9 inhib 88*, CYP2C19 inh 98*, CD11b adhes enh 2 and CYP2C19 act 0.
Fc1ccc(C(CCCn2nnc(-c3cccnc3)n2)c2ccc(F)cc2)cc1 was read as CYP2C9 act 0.4, Mac1 fbg inh 44, CYP2C9 inhib 59*, CYP2C19 inh 59*, CD11b adhes enh -2 and CYP2C19 act 0.4.
CN(C)c1ccc(C(=S)N2CCCCCC2)cc1 was read as CYP2C9 act 0.8, Mac1 fbg inh -16, CYP2C9 inhib 20, CYP2C19 inh 53*, CD11b adhes enh -1 and CYP2C19 act 0.5.
Screening O=C([C@H](Cc1ccccc1)NS(=O)(=O)c1ccc(Cl)cc1)N1CC[C@@]2(O)CCCC[C@H]2C1 returned CYP2C9 act 0.6, CYP2C9 inhib 35, CYP2C19 inh 40 and CYP2C19 act 0.6.
O=C(c1ccc(CNS(=O)(=O)c2ccccc2)cc1)N1CCN(Cc2ccccc2)CC1 was read as CYP2C9 act 0.5, Mac1 fbg inh 19, CYP2C9 inhib 46, CYP2C19 inh 41, CD11b adhes enh 2 and CYP2C19 act 0.6.
O=C(CN1C(=O)CCSc2ccccc21)Nc1ccc2c(c1)OCCO2 was read as CYP2C9 act 0.8, Mac1 fbg inh 5, CYP2C9 inhib 18, CYP2C19 inh 5, CD11b adhes enh -3 and CYP2C19 act 0.9.
For CCOC(=O)c1cc(C)n(-c2c(C)n(C)n(-c3ccccc3)c2=O)c1C the results were CYP2C9 act 1.2, Mac1 fbg inh -3, CYP2C9 inhib -16, CYP2C19 inh -7, CD11b adhes enh 0 and CYP2C19 act 1.1.
